{
  "source": "the supplement of paper PMC10849652",
  "note": "Targets with a hit are over-represented here; the source holds about 7,900 in all. About 0.6% of all pairs of compound and target were hits. Values without a mark were called inactive.",
  "data": [
    {"compound": "C1=CC(=C(C=C1Cl)C2=NC3=NC=CN=C3C(=N2)NC4=CC=NC=C4)F", "experiment": "log2 fold change, soluble protein after heating vs DMSO (PISA); higher = thermal stabilisation; K562 cells, 10 uM, 30 min; active = over 0.2 and 3.5 SD of the protein, either way, in both replicates (recomputed)", "in_short": "(§1)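 K562 cells at 2×10^6 cells/mL were treated for 30 min with 10 μM compound, and aliquots were heated for 3 min over 48°C-58°C before pooling. Extraction used PBS with 0.5% NP-40 at 4°C, and soluble protein was the supernatant after 21,000xg for 90 min, measured by TMTpro 16plex LC-MS/MS with channel sums equalised. Thermal stability values, relative to control samples and from duplicates, are log2 fold changes.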", "values": [
      {"target": "MARCHF3 (UniProt Q86UD3)", "log2 fold change": -0.188},
      {"target": "LRFN1 (UniProt Q9P244)", "sequence (Q9P244 whole entry, looked up)": "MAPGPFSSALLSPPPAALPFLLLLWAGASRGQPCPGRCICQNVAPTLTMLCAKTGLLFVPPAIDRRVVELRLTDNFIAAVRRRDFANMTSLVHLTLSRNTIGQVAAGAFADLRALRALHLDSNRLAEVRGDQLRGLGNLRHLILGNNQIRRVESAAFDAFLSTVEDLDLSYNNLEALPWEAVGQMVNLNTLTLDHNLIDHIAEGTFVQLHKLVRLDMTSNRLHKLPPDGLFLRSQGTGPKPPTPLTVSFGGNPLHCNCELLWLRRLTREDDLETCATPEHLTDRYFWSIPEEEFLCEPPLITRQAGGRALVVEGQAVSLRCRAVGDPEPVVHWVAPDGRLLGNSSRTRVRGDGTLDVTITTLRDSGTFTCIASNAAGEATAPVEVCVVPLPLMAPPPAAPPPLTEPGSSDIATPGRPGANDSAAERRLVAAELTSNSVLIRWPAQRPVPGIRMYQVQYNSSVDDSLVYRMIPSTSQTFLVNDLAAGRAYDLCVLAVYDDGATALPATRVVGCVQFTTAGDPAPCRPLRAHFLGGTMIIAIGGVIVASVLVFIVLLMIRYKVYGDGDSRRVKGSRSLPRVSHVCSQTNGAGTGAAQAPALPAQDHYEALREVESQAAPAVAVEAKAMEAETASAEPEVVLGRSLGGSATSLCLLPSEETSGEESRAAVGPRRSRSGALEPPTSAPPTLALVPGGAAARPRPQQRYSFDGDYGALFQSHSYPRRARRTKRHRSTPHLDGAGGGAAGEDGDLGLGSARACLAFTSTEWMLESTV", "log2 fold change": -0.028},
      {"target": "MAPK7 (UniProt Q13164)", "log2 fold change": 0.02},
      {"target": "KCNK5 (UniProt O95279)", "sequence (O95279 whole entry, looked up)": "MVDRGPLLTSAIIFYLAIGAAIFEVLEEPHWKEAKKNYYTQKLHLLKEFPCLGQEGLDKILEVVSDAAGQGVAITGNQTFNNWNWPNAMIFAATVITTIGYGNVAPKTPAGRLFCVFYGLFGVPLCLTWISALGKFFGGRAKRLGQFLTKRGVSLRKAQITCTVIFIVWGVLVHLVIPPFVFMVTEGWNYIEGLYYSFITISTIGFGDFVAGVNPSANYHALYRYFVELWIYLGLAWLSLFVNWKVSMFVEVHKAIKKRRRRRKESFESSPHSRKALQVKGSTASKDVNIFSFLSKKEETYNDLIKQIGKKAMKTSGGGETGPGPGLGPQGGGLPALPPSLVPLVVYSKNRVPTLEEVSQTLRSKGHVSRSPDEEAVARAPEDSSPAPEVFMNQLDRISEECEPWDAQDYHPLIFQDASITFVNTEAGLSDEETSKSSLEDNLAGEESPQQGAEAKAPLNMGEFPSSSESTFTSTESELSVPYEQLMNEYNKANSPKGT", "log2 fold change": -0.128},
      {"target": "LSR (UniProt M0QZL9)", "log2 fold change": 0.029},
      {"target": "MFSD11 (UniProt O43934)", "sequence (O43934 whole entry, looked up)": "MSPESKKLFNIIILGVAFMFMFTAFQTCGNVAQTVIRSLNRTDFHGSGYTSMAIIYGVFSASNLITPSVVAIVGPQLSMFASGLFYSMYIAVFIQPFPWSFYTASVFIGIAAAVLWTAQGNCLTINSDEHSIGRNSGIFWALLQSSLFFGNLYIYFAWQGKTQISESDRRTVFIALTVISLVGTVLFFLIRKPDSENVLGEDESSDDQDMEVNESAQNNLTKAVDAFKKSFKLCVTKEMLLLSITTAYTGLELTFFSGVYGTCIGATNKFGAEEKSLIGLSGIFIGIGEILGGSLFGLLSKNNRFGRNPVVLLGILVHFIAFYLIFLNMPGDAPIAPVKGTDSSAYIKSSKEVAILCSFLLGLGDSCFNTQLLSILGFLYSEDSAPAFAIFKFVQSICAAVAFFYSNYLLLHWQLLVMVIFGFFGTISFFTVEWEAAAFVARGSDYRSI", "log2 fold change": 0.007},
      {"target": "ILF3 (UniProt Q12906)", "log2 fold change": -0.083},
      {"target": "ITPRID2 (UniProt P28290)", "log2 fold change": -0.133},
      {"target": "MAML1 (UniProt Q92585)", "log2 fold change": 0.004},
      {"target": "MFAP3 (UniProt P55082)", "sequence (P55082 whole entry, looked up)": "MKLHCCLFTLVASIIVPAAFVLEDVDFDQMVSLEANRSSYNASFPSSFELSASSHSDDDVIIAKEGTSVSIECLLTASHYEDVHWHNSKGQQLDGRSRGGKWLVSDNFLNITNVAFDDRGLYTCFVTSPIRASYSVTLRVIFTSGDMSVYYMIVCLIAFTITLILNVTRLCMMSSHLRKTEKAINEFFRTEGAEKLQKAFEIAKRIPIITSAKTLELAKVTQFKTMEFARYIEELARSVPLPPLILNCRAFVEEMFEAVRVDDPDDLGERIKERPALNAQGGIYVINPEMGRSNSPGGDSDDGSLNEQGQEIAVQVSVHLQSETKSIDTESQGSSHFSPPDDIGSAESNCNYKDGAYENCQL", "log2 fold change": -0.021},
      {"target": "IGFBP3 isoform 2 (UniProt P17936)", "log2 fold change": -0.094},
      {"target": "MCM10 (UniProt Q7L590)", "sequence (Q7L590 whole entry, looked up)": "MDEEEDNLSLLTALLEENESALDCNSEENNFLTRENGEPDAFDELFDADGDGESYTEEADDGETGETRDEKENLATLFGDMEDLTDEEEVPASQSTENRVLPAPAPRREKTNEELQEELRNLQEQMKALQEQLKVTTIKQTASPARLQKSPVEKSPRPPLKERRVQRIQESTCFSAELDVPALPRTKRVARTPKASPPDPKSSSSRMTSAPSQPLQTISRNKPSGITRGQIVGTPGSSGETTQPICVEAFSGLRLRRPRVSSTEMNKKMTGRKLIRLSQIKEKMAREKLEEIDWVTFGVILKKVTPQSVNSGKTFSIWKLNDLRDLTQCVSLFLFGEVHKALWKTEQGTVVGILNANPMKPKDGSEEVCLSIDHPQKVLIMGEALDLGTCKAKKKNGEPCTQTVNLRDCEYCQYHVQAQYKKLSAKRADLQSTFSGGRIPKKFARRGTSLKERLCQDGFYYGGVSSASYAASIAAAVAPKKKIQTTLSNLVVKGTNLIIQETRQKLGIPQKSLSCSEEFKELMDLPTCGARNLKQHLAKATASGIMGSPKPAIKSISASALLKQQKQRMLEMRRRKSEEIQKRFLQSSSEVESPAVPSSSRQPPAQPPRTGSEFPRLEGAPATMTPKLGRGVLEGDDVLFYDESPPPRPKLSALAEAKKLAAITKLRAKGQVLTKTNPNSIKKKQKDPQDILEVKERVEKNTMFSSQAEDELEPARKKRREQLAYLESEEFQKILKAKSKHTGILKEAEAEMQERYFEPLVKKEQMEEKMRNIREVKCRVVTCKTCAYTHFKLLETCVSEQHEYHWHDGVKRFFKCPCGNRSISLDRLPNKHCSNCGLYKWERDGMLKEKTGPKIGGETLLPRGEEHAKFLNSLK", "log2 fold change": 0.205},
      {"target": "JAK3 (UniProt P52333)", "log2 fold change": 0.062}
    ]},
    {"compound": "C1=CC(=CC=C1C2=NC3=C(N2)C=C(C=C3)C(=O)N)OC4=CC=C(C=C4)Cl", "experiment": "log2 fold change, soluble protein after heating vs DMSO (PISA); higher = thermal stabilisation; K562 cells, 10 uM, 30 min; active = over 0.2 and 3.5 SD of the protein, either way, in both replicates (recomputed)", "in_short": "as §1", "values": [
      {"target": "LAPTM4B (UniProt Q86VI4)", "log2 fold change": -0.054},
      {"target": "MED25 isoform 3 (UniProt Q71SY5)", "sequence (Q71SY5 whole entry, looked up)": "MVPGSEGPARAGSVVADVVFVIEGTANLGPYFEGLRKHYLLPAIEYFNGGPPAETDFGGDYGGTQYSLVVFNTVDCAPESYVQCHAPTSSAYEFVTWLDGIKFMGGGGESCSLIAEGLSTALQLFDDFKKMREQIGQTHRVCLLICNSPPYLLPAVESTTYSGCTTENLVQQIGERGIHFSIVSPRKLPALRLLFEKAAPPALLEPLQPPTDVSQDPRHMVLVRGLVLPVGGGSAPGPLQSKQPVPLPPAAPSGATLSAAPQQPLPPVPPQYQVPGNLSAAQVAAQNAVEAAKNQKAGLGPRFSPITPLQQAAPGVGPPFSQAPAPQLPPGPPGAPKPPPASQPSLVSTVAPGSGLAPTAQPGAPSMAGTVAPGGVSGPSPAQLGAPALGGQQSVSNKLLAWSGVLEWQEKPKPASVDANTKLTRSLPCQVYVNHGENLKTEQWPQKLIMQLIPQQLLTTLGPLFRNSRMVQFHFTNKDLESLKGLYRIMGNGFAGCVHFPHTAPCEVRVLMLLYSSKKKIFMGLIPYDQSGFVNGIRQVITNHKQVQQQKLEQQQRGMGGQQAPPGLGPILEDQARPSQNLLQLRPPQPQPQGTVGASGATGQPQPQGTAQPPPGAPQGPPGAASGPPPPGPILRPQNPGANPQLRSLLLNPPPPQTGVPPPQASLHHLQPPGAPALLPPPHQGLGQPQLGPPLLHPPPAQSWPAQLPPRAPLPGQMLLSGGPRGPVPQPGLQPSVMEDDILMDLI", "log2 fold change": 0.005},
      {"target": "MCOLN3 (UniProt Q8TDD5)", "log2 fold change": -0.016},
      {"target": "MAPK14 (UniProt Q16539)", "sequence (Q16539 whole entry, looked up)": "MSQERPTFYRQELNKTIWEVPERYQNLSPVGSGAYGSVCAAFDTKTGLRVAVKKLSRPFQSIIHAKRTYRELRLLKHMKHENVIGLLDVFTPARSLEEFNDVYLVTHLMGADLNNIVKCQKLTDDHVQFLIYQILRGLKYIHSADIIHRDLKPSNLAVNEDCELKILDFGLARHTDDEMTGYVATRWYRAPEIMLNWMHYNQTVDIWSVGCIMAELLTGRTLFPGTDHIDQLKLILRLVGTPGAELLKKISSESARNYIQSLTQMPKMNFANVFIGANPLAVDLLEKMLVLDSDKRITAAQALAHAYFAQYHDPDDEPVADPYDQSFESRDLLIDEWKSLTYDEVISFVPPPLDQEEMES", "log2 fold change": -0.116},
      {"target": "LRFN1 (UniProt Q9P244)", "log2 fold change": 0},
      {"target": "MAPK11 (UniProt Q15759)", "log2 fold change": -0.28},
      {"target": "KCNK5 (UniProt O95279)", "log2 fold change": 0.077},
      {"target": "ING5 (UniProt Q8WYH8)", "log2 fold change": -0.119},
      {"target": "KIF21A (UniProt H0YI78)", "log2 fold change": -0.137},
      {"target": "LOX (UniProt P28300)", "log2 fold change": 0.315},
      {"target": "MFSD12 isoform 3 (UniProt Q6NUT3)", "log2 fold change": 0.077},
      {"target": "ITPRID2 (UniProt P28290)", "log2 fold change": -0.268},
      {"target": "MAML1 (UniProt Q92585)", "log2 fold change": 0.082},
      {"target": "MAGEA8 (UniProt P43361)", "sequence (P43361 whole entry, looked up)": "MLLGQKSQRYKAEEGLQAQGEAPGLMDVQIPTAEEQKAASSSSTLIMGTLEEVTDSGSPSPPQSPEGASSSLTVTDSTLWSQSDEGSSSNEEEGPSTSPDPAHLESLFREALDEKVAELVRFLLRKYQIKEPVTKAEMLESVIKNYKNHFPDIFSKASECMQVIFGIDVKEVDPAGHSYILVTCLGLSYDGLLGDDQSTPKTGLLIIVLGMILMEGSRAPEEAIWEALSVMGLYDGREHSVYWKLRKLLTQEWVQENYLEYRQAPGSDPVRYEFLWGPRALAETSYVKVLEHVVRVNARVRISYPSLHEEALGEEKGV", "log2 fold change": -0.075},
      {"target": "MED29 (UniProt Q9NX70)", "log2 fold change": 0.062},
      {"target": "MCM10 (UniProt Q7L590)", "log2 fold change": 0.039},
      {"target": "IKZF1 isoform 2 (UniProt Q13422)", "log2 fold change": -0.006},
      {"target": "MGRN1 isoform 2 (UniProt O60291)", "sequence (O60291 whole entry, looked up)": "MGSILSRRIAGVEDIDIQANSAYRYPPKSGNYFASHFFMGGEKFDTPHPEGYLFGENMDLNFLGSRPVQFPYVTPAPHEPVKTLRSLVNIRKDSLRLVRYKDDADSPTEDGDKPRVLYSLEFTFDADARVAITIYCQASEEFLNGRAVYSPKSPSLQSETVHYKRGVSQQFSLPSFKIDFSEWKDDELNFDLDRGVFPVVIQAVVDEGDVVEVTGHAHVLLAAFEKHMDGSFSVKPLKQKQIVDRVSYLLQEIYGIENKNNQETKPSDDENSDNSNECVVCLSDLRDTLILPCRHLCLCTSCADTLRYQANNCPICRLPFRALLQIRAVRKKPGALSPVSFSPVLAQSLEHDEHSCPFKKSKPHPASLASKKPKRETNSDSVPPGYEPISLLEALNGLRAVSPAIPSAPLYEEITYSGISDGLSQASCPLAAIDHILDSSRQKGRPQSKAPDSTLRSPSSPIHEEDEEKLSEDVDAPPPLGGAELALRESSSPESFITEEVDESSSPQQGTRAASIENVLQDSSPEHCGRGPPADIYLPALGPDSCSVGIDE", "log2 fold change": 0},
      {"target": "JAK3 (UniProt P52333)", "log2 fold change": -0.013},
      {"target": "LDLRAP1 (UniProt Q5SW96)", "log2 fold change": 0.252}
    ]},
    {"compound": "C1=CC2=C(C=CC(=C2)/C=C\\3/C(=O)NC(=NCC4=CC=CS4)S3)N=C1", "experiment": "log2 fold change, soluble protein after heating vs DMSO (PISA); higher = thermal stabilisation; K562 cells, 10 uM, 30 min; active = over 0.2 and 3.5 SD of the protein, either way, in both replicates (recomputed)", "in_short": "as §1", "values": [
      {"target": "MED25 isoform 3 (UniProt Q71SY5)", "log2 fold change": 0.048},
      {"target": "MAPK14 (UniProt Q16539)", "log2 fold change": -0.054},
      {"target": "MAP2K5 (UniProt Q13163)", "log2 fold change": 0.277},
      {"target": "MAPK7 (UniProt Q13164)", "log2 fold change": 0},
      {"target": "IGFBP6 (UniProt P24592)", "log2 fold change": 0.057},
      {"target": "MFSD11 (UniProt O43934)", "log2 fold change": 0.047},
      {"target": "MAPRE3 isoform 2 (UniProt Q9UPY8)", "log2 fold change": -0.18},
      {"target": "KIZ (UniProt Q2M2Z5)", "log2 fold change": 0.077},
      {"target": "LRRCC1 (UniProt Q9C099)", "log2 fold change": 0.088},
      {"target": "MFSD12 isoform 3 (UniProt Q6NUT3)", "log2 fold change": -0.035},
      {"target": "IPP (UniProt Q9Y573)", "log2 fold change": 0.083},
      {"target": "MFAP3 (UniProt P55082)", "log2 fold change": 0.029},
      {"target": "IGFBP3 isoform 2 (UniProt P17936)", "log2 fold change": 0.049},
      {"target": "MAGEA8 (UniProt P43361)", "log2 fold change": -0.04},
      {"target": "MED29 (UniProt Q9NX70)", "log2 fold change": -0.089},
      {"target": "KIF13A isoform 4 (UniProt Q9H1H9)", "log2 fold change": 0.161},
      {"target": "MGRN1 isoform 2 (UniProt O60291)", "log2 fold change": "-0.544 (active)"}
    ]},
    {"compound": "C1=CC2=NC=CN=C2C=C1/C=C/3\\C(=O)NC(=O)S3", "experiment": "log2 fold change, soluble protein after heating vs DMSO (PISA); higher = thermal stabilisation; K562 cells, 10 uM, 30 min; active = over 0.2 and 3.5 SD of the protein, either way, in both replicates (recomputed)", "in_short": "as §1", "values": [
      {"target": "LAPTM4B (UniProt Q86VI4)", "log2 fold change": 0.093},
      {"target": "MED25 isoform 3 (UniProt Q71SY5)", "log2 fold change": -0.031},
      {"target": "MCOLN3 (UniProt Q8TDD5)", "log2 fold change": 0.112},
      {"target": "MAPK14 (UniProt Q16539)", "log2 fold change": 0.001},
      {"target": "MARCHF3 (UniProt Q86UD3)", "log2 fold change": -0.073},
      {"target": "LRFN1 (UniProt Q9P244)", "log2 fold change": 0.004},
      {"target": "KCNK5 (UniProt O95279)", "log2 fold change": 0.095},
      {"target": "MFSD11 (UniProt O43934)", "log2 fold change": 0.043},
      {"target": "ILF3 (UniProt Q12906)", "log2 fold change": 0.128},
      {"target": "LOX (UniProt P28300)", "log2 fold change": 0.038},
      {"target": "MAP4K2 (UniProt Q12851)", "log2 fold change": -0.122},
      {"target": "IPP (UniProt Q9Y573)", "log2 fold change": -0.17},
      {"target": "MFAP3 (UniProt P55082)", "log2 fold change": -0.106},
      {"target": "MAGEA8 (UniProt P43361)", "log2 fold change": 0.132},
      {"target": "MCM10 (UniProt Q7L590)", "log2 fold change": -0.054},
      {"target": "IKZF1 isoform 2 (UniProt Q13422)", "log2 fold change": 0.046},
      {"target": "MGRN1 isoform 2 (UniProt O60291)", "log2 fold change": 0.004},
      {"target": "JAK3 (UniProt P52333)", "log2 fold change": 0.021},
      {"target": "LDLRAP1 (UniProt Q5SW96)", "log2 fold change": 0.199}
    ]}
  ]
}
